From ChEMBL document CHEMBL3988442, “University of Dundee, Small-Polar-MMV Screening Library” (2021) come the findings set out here.

The whole screen tested about 48,000 compounds, of which about 13,000 (27%) showed an effect of 50% or more. Some of the results follow.

For this test, the system named is Wolbachia pipientis. In words: Anti-Wolbachia Cell-Based Screen. The test is classed as functional. As to conditions: 5 µM. Also noted: scale not given: in the data most compounds retested in dose-response had high values.
For the molecule `CCNc1ccnc(N2CCCC(CCOC)(C(=O)O)C2)n1` (stereo not drawn), the “Percent Effect” value is on record as -0.7265%.

Regarding `c1cc2c(cc1C[C@@H]1CC[C@H](CN3CCCOCC3)O1)OCO2`, the “Percent Effect” value is given as 5.044%.

For `c1cnn(C2CN(CCCOc3ccc4c(c3)OCO4)C2)c1`, the “Percent Effect” value is recorded as -8.072%.

On to `CCCc1cc(NCCC2CCCOC2)n2nccc2n1` (stereo not drawn), for which the “Percent Effect” value is -37.65%.

`O=C(NCC1COCCO1)c1csc(Cc2ccccc2)n1` (stereo not drawn): the “Percent Effect” value is -4.558%.

On to `Cn1cc(C2=NOC(C(=O)NC3(c4ccccc4)CCCC3)C2)cn1` (stereo not drawn), for which the “Percent Effect” value turned out to be 117.7%.

In the case of `Cc1nc(C2CCCN(C(=O)c3cc(Cl)c[nH]3)C2)no1` (stereo not drawn), the “Percent Effect” value is given as 0.9971%.

For `CC(C)[C@@H]1CN(c2ccc(F)cn2)C[C@H]1NS(C)(=O)=O`, the “Percent Effect” value is on record as -10.09%.

Take `CC(c1cccc(F)c1)N1CCN(Cc2nccn2C)CC1` (stereo not drawn): the “Percent Effect” value is listed as 119.5%.

With `O=C(c1cnn2c1OCCC2)N1CCC(Cc2ccccc2)CC1`, the “Percent Effect” value is on record as 143.8%.

Regarding `O=C(CCc1nc(Cl)n[nH]1)N1CCC2(CCCNC2=O)C1` (stereo not drawn), the “Percent Effect” value is 7.017%.

On to `CNc1cc(C(=O)N(C)Cc2cc(-c3cccs3)n[nH]2)ccn1`, for which the “Percent Effect” value was 11.01%.

As for `COc1ccccc1NC(=O)NCc1nnc(SC)n1C`, the “Percent Effect” value was 134.3%.

In the case of `COCC(=O)N1CCN(c2ncnc3cccc(F)c23)CC1`, the “Percent Effect” value turned out to be 0.7263%.

Turning to `O=C(CN1CCCC1Cn1cncn1)NC(C1CC1)C1CC1` (stereo not drawn), the “Percent Effect” value was found to be -5.289%.

As for `CCn1cnnc1C1CCN(C(=O)c2ccc(Cl)s2)CC1`, the “Percent Effect” value is recorded as 1.567%.

Consider `CN1CC2(CCCN(Cc3cccc(Oc4ccccc4)c3)C2)OC1=O` (stereo not drawn), for which the “Percent Effect” value came out at 123.2%.

Turning to `O=C(Nc1cccc(CN2CCC(CO)CC2)c1)c1cc(Cl)c[nH]1`, the “Percent Effect” value is 101.9%.

As for `CC(C)n1nc(Cn2cccn2)c2c1CN(C1CCOC1)C2.O=C(O)C(F)(F)F` (stereo not drawn), the “Percent Effect” value was -7.587%.

With `Cc1nc(O)cc(CCNc2nc(N(C)C)nc(C)c2C)n1`, the “Percent Effect” value was 19.28%.

As for `CN(C)C(=O)N1CC[C@@H](O)[C@@H]1Cc1ccccc1`, the “Percent Effect” value is given as 109.4%.

As to `COCCN(Cc1cnn(C)c1)c1nc2c(s1)c(C)nn2C`, the “Percent Effect” value was -9.354%.

In the case of `O=C(NCc1ccc(CN2CCCCC2)cc1)Nc1cccnc1`, the “Percent Effect” value is reported as -23.63%.

In the case of `CC(C)c1nc(S(=O)(=O)N2CCSc3ccccc32)c[nH]1`, the “Percent Effect” value is listed as -4.998%.

In the case of `CCc1cc(O)nc(C2CCCN2C(=O)c2cccnc2)n1` (stereo not drawn), the “Percent Effect” value came to -9.162%.

Turning to `CC(C)c1ncc2c(n1)CN(Cc1cccc(C#N)c1)CC2`, the “Percent Effect” value is recorded as -1.681%.

As for `Cc1cn2c(n1)C(CNCc1ccc(C)s1)CCC2` (stereo not drawn), the “Percent Effect” value is recorded as 5.575%.

On to `Cc1ccccc1CCC1CCCN(Cc2nnc(-c3ccco3)o2)C1` (stereo not drawn), for which the “Percent Effect” value is 85.71%.

Turning to `Cc1ccc([C@@H]2CN(S(=O)(=O)c3cccs3)C[C@H]2N(C)C)cc1`, the “Percent Effect” value is on record as -8.469%.

`Cc1cnc(C(=O)N2CCCN(Cc3csc(C)n3)CC2)cn1`: the “Percent Effect” value is 7.438%.

`Cc1ncc(CN(C)C2CCCN(Cc3noc(C4CC4)n3)C2)s1` (stereo not drawn): the “Percent Effect” value is on record as 1.76%.

As to `Cc1cn([C@@H]2CC3(CCNCC3)OC[C@@]2(C)O)c(=O)[nH]c1=O`, the “Percent Effect” value was 120.3%.

For the molecule `CCn1ccnc1CN1CCN(CC(O)c2cccc(F)c2)CC1` (stereo not drawn), the “Percent Effect” value amounted to 152.7%.

For the molecule `O=C(NC1CCS(=O)(=O)C1)c1sccc1-c1ccc(F)cc1` (stereo not drawn), the “Percent Effect” value was 12.15%.

In the case of `CC(=O)N1CCN([C@@H]2CC[C@@H](NC(=O)c3cc(C)cs3)[C@H]2O)CC1`, the “Percent Effect” value is 116.4%.

With `CN(C)c1ncnc2c1CCN(c1ccccc1)CC2`, the “Percent Effect” value is given as 9.479%.

As to `CC(=O)c1ccc(OCC(=O)c2cccn2C)cc1`, the “Percent Effect” value was determined as 104.8%.

On to `COCC1CN(C(=O)Cc2ccc(F)cc2)Cc2ccnn2C1` (stereo not drawn), for which the “Percent Effect” value was 27.63%.

On to `CC1CCN(C(=O)c2cccc3ncccc23)CC1`, for which the “Percent Effect” value is on record as -1.834%.

Consider `CCC(NC(=O)Cn1ccc(=O)n(C)c1=O)c1ccc(OC)cc1` (stereo not drawn), for which the “Percent Effect” value was 1.056%.

Consider `COC(=O)c1sccc1NC(=O)C1CCCN1C(=O)c1ccco1` (stereo not drawn), for which the “Percent Effect” value was -17.58%.

With `COCCN(CCC#N)S(=O)(=O)c1cc(F)cc(F)c1`, the “Percent Effect” value was -7.872%.

With `CC(C)c1ncc(CN2C[C@@H](CN3CCCC3)[C@@H](CO)C2)cn1`, the “Percent Effect” value was -18.71%.

Turning to `CC(C)c1ncc2c(n1)CN(Cc1nc(-c3cccnc3)no1)CC2`, the “Percent Effect” value came out at 97.53%.

On to `NCC(=O)N1CCCC1c1ccc(C(=O)NCc2ccoc2)s1` (stereo not drawn), for which the “Percent Effect” value worked out at -13.99%.

With `CC(C)NC(=O)CC(C)NC(=O)N(C)Cc1cc(Cl)cn1C` (stereo not drawn), the “Percent Effect” value is -3.888%.

Turning to `CN(C)C(=O)NCc1cc(=O)n2c(n1)CN(Cc1ccoc1)CCC2.O=C(O)C(F)(F)F`, the “Percent Effect” value is reported as 87.23%.

In the case of `CCn1cc(-c2cncn2CCc2ccc3c(c2)OCCO3)cn1.Cl`, the “Percent Effect” value came out at 128.2%.

Turning to `O=C(O)C(F)(F)F.O=C(O)C(F)(F)F.c1csc(CN2CCC3(COCCN(CC4CC4)C3)C2)n1` (stereo not drawn), the “Percent Effect” value is given as 26.97%.

Regarding `Oc1ccc(Br)c(CNc2cccc(-c3nnc[nH]3)c2)c1`, the “Percent Effect” value is listed as -21.72%.

In the case of `CCc1nc(C)c(C(=O)NCCN2CCCC2)s1`, the “Percent Effect” value was 119.2%.

In the case of `CC(C)c1nc(C(=O)N2C[C@H](C(C)C)[C@@H](N)C2)cs1`, the “Percent Effect” value is -1.889%.

For the molecule `Cc1nc(C)c(-c2nnc(SCC(=O)O)n2C(C)c2ccccc2)o1` (stereo not drawn), the “Percent Effect” value is 4.033%.

With `COc1ccsc1C(=O)Nc1cc(Br)c(=O)n(C)c1`, the “Percent Effect” value is -2.156%.

On to `CCc1cn[nH]c1C1CCCN(C(=O)c2cc(C(C)C)on2)C1` (stereo not drawn), for which the “Percent Effect” value was 3.205%.

`CC(NCC1CCN(CCO)CC1)c1ccc(Cl)cc1` (stereo not drawn): the “Percent Effect” value was 5.926%.

Consider `CCOC(=O)c1nc(CN2CCN(C(=O)NC3CCCCC3)CC2)cs1`, for which the “Percent Effect” value amounted to 0.1108%.

Take `CCN1C[C@H]2CCN(C(=O)Nc3ccccc3C)CC[C@H]2S1(=O)=O`: the “Percent Effect” value amounted to 5.146%.

For `Cn1cc(C2CCCN2C(=O)CCCOCc2ccccc2)cn1` (stereo not drawn), the “Percent Effect” value was determined as 2.254%.

Consider `CCN1CCN(C(=O)c2c[nH]c(C(C)C)n2)c2ccccc21`, for which the “Percent Effect” value is listed as 16.43%.

Consider `Cn1ccc(C(=O)N2CCCC2c2ccc3c(c2)OCCO3)cc1=O` (stereo not drawn), for which the “Percent Effect” value is given as 4.386%.

`CCc1nnc(CNCC2CCN(CC(O)c3ccccc3)CC2)o1` (stereo not drawn): the “Percent Effect” value was 1.305%.

Take `CN(Cc1ccc(Cl)s1)C(=O)CN(C)C1CCc2ccccc21` (stereo not drawn): the “Percent Effect” value was 3.858%.

On to `c1ccc2oc(N3CCC(c4nncn4C4CC4)CC3)nc2c1`, for which the “Percent Effect” value is -9.735%.

As to `CCN1CC2(CCNCC2)COc2ccccc2S1(=O)=O.O=C(O)C(F)(F)F`, the “Percent Effect” value is on record as 12.77%.

Regarding `COc1cc(F)cc(NC(=O)NCc2cccc(N(C)C)n2)c1`, the “Percent Effect” value was 5.244%.

In the case of `O=C(Cn1cc(-c2ccccc2)ncc1=O)Nc1ccncc1`, the “Percent Effect” value is listed as 8.409%.

On to `Cc1cc(C)c2c(N(C)CC3CCN(CC(C)C)C3)ncnc2n1` (stereo not drawn), for which the “Percent Effect” value is 16%.
